Laboratory results from PubChem BioAssay AID651690 (Sanford-Burnham Center for Chemical Genomics, 2012).
Some of the results follow. Values without a mark were called inactive. No stated cut-off is given here; in the data, active means inhibition mostly above about 32% (no sharp cut-off); inactive means mostly below about 29%.

Molecular target: Sentrin-specific protease 1 (Homo sapiens) (UniProt Q9P0U3)
Assay: SENP1 SUMO protease blockers by rate readout – biochemical, kinetic FRET, single concentration, confirmation (AID 651690);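 further: 0% = DMSO with enzyme and 100% = no enzyme substrate only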
Conditions: recombinant SENP1, CyPet-SUMO1-YPet FRET kinetic cleavage; at 10 µM; active compounds read high

Sequence of Sentrin-specific protease 1 (Homo sapiens) (Q9P0U3 419-644 limits assumed): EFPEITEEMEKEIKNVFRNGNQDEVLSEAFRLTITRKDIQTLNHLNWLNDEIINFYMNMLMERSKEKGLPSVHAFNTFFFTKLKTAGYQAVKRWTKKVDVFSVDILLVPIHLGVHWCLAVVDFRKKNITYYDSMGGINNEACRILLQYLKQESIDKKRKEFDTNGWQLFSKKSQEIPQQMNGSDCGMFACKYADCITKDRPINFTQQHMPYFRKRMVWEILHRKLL

SMILES: COc1ccccc1N=Nc1c(O)[nH]c(=S)[nH]c1=O
- inhibition: 31.3%
